Bioassay records as filed in PubChem BioAssay.
A selection: hits, their analogues and other compounds. The true share with any hit is near 19%.
DT40 TDP1 CPT: DT40-hTDP1 cell growth loss with CPT; AID 686979; Potency, µM (highest dose often 46.2 µM), most hits filed as inhibitors; chicken DT40 Tdp1-/-;hTDP1 cells + 20 nM CPT, ATP luminescence, 48 h; 12% of 420,000 active; further: nearly all actives have a fitted effect of over 55% in size
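Chicken DT40 Tdp1-/- cells stably complemented with human TDP1 were seeded at 400 cells/well in medium containing 20 nM camptothecin, exposed to pin-transferred compounds, and grown at 37 °C for at least 48 hr. Viability was read as ATP luminescence.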
VP16 counter: inhibits Gal4-VP16 luciferase reporter, ROR gamma counter-screen; 3.5% of 310,000 active; Potency, µM (doses to about 53.6 µM), most hits filed as inhibitors; Drosophila S2 Gal4-VP16 UAS-luciferase, luminescence, 20 h; AID 2546;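 further: Gal4-VP16 expression switched on by copper sulfate through the metallothionein promoter; nearly all actives have a fitted effect of over 50% in size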
TDP1 inh: inhibitors of human tyrosyl-DNA phosphodiesterase TDP1 | Potency, µM (doses to about 130 µM), most hits filed as inhibitors | 0.28% of 350,000 active | Q9NUW8 | recombinant TDP1, AlphaScreen DNA substrate cleavage | AID 485290; further: nearly all actives have a fitted effect of over 40% in size
Target sequence (Q9NUW8 whole entry, looked up): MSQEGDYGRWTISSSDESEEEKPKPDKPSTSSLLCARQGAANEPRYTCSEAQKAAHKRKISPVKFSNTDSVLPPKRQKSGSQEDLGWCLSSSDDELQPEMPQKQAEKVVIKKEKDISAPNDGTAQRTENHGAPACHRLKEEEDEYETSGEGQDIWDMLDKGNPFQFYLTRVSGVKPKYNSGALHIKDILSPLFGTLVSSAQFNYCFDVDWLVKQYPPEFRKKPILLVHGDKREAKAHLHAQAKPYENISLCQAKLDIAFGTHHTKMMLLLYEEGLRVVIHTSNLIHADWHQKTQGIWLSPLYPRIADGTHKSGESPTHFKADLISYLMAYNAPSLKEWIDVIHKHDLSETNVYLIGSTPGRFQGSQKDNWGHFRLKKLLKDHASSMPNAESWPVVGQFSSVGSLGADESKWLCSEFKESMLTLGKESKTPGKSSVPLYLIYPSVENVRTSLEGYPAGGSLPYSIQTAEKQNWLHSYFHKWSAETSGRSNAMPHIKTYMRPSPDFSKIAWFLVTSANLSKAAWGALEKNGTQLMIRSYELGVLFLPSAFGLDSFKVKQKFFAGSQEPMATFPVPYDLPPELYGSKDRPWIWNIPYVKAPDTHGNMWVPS
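Compounds were preincubated with Tdp1 (1 nM final) for 15 min at room temperature before substrate (15 nM final) started a 5 min reaction; beads (10 ug/ml final) were then added for 10 min before AlphaScreen detection.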
TDP1 cell noCPT: qHTS for Inhibitors of human tyrosyl-DNA phosphodiesterase 1 (TDP1): qHTS in cells in absence of CPT. Potency, µM (series often up to 46.2 µM), most hits filed as inhibitors. DT40 Tdp1-/- hTDP1 cells, no CPT, ATP luminescence, 48 h. 15% of 420,000 active; further: nearly all actives have a fitted effect of over 55% in size
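No-CPT arm: Tdp1-/-;hTDP1 DT40 cells (400/well) plus compounds, incubated ≥48 hr at 37 °C. Readout CellTiter-Glo luminescence.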
RORg inh: blocks mouse ROR gamma transcriptional activity; P51450; Drosophila S2 Gal4-RORgamma UAS-luciferase reporter, 20 h; Potency, µM (titrated, usually from 53.6 µM), hits mostly inhibitors; 5.4% of 310,000 active; AID 2551; further: nearly all actives have a fitted effect of over 60% in size
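Luminescence from a UAS-regulated Photinus luciferase reporter in stably transfected Drosophila Schneider cells is measured; decreased signal marks ROR gamma inhibition. Fusion expression is induced by 700 uM copper sulfate for 20 hr.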
Large screens that a line does not name were inactive. The call rests on the fitted dose curve; in most records, active means well fitted curve in the direction sought with a large enough effect; inconclusive means small, poorly fitted or top-dose-only effect, or another doubt; inactive means no such curve, though single readings can be large; an effect the other way counts as inactive or inconclusive.

CCOc1ccc(CN(C(=O)/C=C/c2ccco2)C2CCS(=O)(=O)C2)cc1 (stereo not drawn)	none
Cc1ccc(CN2C(=O)CSCC2(C)C(=O)NCc2ccccc2)cc1 (stereo not drawn)	DT40 TDP1 CPT 21µM, TDP1 cell noCPT inconclusive (no result: VP16 counter, TDP1 inh, RORg inh)
O=c1ccsc2ccccc12	none (no result: VP16 counter, TDP1 inh, RORg inh)
COc1ccccc1NC(=O)c1sc2nc(N3CCOCC3)c3c(c2c1N)CCCC3	DT40 TDP1 CPT inconclusive, VP16 counter inconclusive, TDP1 cell noCPT inconclusive, RORg inh inconclusive
CCOC(=O)CC(=O)Nc1ncnc2c1C(c1ccccc1)c1c(ccc3ccccc13)O2 (stereo not drawn)	none (no result: DT40 TDP1 CPT, VP16 counter, TDP1 cell noCPT, RORg inh)
COc1cc(OC)cc(-c2c(-c3cccs3)c3cc(-c4ccc5cc[nH]c5c4)ccc3n2C)c1	DT40 TDP1 CPT inconclusive, TDP1 cell noCPT 13µM (no result: VP16 counter, RORg inh)
CCS(=O)(=O)N1CCN(C(=O)c2ccc(-c3ccccc3)cc2)CC1	DT40 TDP1 CPT inconclusive, TDP1 cell noCPT inconclusive, RORg inh inconclusive
CCc1ccc(S(=O)(=O)Nc2cc(-c3cn4ccccc4n3)ccc2C)cc1	DT40 TDP1 CPT inconclusive, TDP1 cell noCPT inconclusive (no result: VP16 counter, RORg inh)
CCNC(=S)NNC(=O)c1ccc(OC)cc1	none
O=C(NC(=S)NCc1ccccc1)c1cccnc1	VP16 counter inconclusive, RORg inh 11µM
O=C(N/N=C/c1cn(-c2ccccc2)nc1-c1ccc(F)cc1)c1ccc(Br)o1	DT40 TDP1 CPT 21µM, VP16 counter 2.5µM, TDP1 cell noCPT 23µM, RORg inh 1.8µM
Cc1ccc(S(=O)(=O)N2CCOCC2)cc1NC(=O)c1cc2ccccc2oc1=O	TDP1 cell noCPT inconclusive (no result: VP16 counter, RORg inh)
CN(C(=O)COC(=O)C1=COCCO1)c1c(N)n(Cc2ccccc2)c(=O)[nH]c1=O	none (no result: VP16 counter, RORg inh)
COc1ccc(C2c3c(oc4ccccc4c3=O)C(=O)N2c2ccccn2)cc1 (stereo not drawn)	DT40 TDP1 CPT inconclusive, TDP1 cell noCPT inconclusive
CCOC(=O)C1=CCN(S(=O)(=O)c2ccc(C)cc2)C1c1ccc(C(C)C)cc1 (stereo not drawn)	DT40 TDP1 CPT 18µM, TDP1 cell noCPT 18µM (no result: VP16 counter, TDP1 inh, RORg inh)
COc1cccc(NC2=NCC(=O)N2Cc2cccs2)c1	none
O=C1NC(=S)N(C(=O)c2ccc(F)cc2)/C1=C/c1cccnc1	TDP1 cell noCPT inconclusive
CCOC(=O)c1ccc2c(c1)nc(C1CCN(S(=O)(=O)c3cccs3)CC1)n2CC	DT40 TDP1 CPT 15µM, TDP1 cell noCPT inconclusive
COc1ccc(NC(=S)N(CCc2c(C)[nH]c3ccc(C)cc23)Cc2cccs2)cc1	DT40 TDP1 CPT 16.4µM, TDP1 cell noCPT inconclusive, RORg inh inconclusive
Cc1csc(NC(=O)Cc2nn(C)c(=O)c3ccccc23)n1	DT40 TDP1 CPT 10µM, VP16 counter inconclusive, TDP1 cell noCPT 8.2µM
CCn1c(/C=C2\C(=O)N(C)c3ccccc32)nc2ccccc2c1=O	DT40 TDP1 CPT inconclusive, TDP1 cell noCPT inconclusive
CCOc1cccc(C(=O)NC(=S)Nc2ccc(Cl)cc2C(=O)O)c1	DT40 TDP1 CPT inconclusive, VP16 counter 3.5µM, TDP1 cell noCPT inconclusive, RORg inh 7.1µM
CCOc1ccc2[nH]cc(C(=O)NCc3ccccc3)c(=O)c2c1	DT40 TDP1 CPT 16µM, TDP1 cell noCPT 21µM, RORg inh inconclusive
CCc1ccc(N2C(=O)C(Cl)=C(Nc3ccc(C(=O)N4CCCC4)cc3)C2=O)cc1	none (no result: VP16 counter, RORg inh)
COc1ccc(C(=O)NC(=S)NNC(=O)c2cccc(C)c2)cc1	DT40 TDP1 CPT 26µM, TDP1 cell noCPT 23µM (no result: VP16 counter, TDP1 inh, RORg inh)
NC(=O)CCNC(=O)c1ccc(Cl)cc1	none
COC(=O)c1ccc(COc2ccc(/C=C(\C#N)c3nc4ccccc4[nH]3)cc2OC)o1	DT40 TDP1 CPT 7.31µM, TDP1 cell noCPT 5.8µM (no result: TDP1 inh)
COc1ccc(N/N=C(\C=N\O)C(=O)c2ccc(OC)cc2)cc1	DT40 TDP1 CPT 2.6µM, TDP1 cell noCPT 2.9µM
Cc1ccc(Nc2nc3ccccc3c3nncn23)cc1C	DT40 TDP1 CPT 8.2µM, TDP1 cell noCPT 16µM (no result: VP16 counter, RORg inh)
Cc1nn(CCC(=O)NNC(=S)Nc2ccccc2)c(C)c1Br	VP16 counter inconclusive, RORg inh 0.32µM
Cc1ccc(-c2nc3cccc(C)n3c2Nc2ccc(F)cc2)o1	DT40 TDP1 CPT inconclusive, TDP1 cell noCPT 10µM (no result: VP16 counter, RORg inh)
N#Cc1c(C#N)c(O)c2ccccc2c1O	none
FC(F)(F)c1cnc(-c2cnc(-c3ccccn3)nc2)c(Cl)c1	DT40 TDP1 CPT inconclusive, TDP1 cell noCPT inconclusive, RORg inh 5.6µM
Cc1noc(C)c1S(=O)(=O)NC(=O)C1(C)CCN1C(=O)CC(c1ccccc1)c1ccccc1 (stereo not drawn)	DT40 TDP1 CPT 9.2µM, TDP1 cell noCPT 21µM (no result: VP16 counter, TDP1 inh, RORg inh)
Cc1ccc(S(=O)(=O)N2C[C@@H]3[C@H]4CC[C@H](C4)[C@@H]3[C@@H](C)[C@H]2C#N)cc1	DT40 TDP1 CPT 20.6µM, TDP1 cell noCPT inconclusive (no result: VP16 counter, RORg inh)
